# CYP2C9 act: activators of human CYP2C9; AID 1024; recombinant CYP2C9, luciferin-H conversion, luminescence; stronger effect = higher value; factor 1 = untreated enzyme, 0 = blocked; 1.4% of 96,000 active; activation factor at 5 µM; P11712;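 active means activation factor of 2 or more for CYP2C9 at a 5 µM dose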;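 further: 0 = sulfaphenazole-blocked wells and 1 = vehicle-only wells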
# CYP2C9 inh: human CYP2C9 inhibition | P11712 | inhibition, % at 5 µM | CYP2C9 Supersomes, luciferin-H conversion, luminescence | AID 777 | 20% of 96,000 active;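 active means blocking of liver enzyme CYP2C9 beyond about 50% at 5 µM, limit read from the data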
# CYP2C19 inh: blocks human cytochrome P450 2C19. P33261. CYP2C19 Supersomes, luciferin-H EGE luminescence, 30 min. inhibition, % at 5 µM. 21% of 96,000 active;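 active means CYP2C19 inhibition above a set limit at 5 µM in the primary screen, cut at about 50% in these data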;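 further: plate controls were negative control wells for no effect and 2.5 mM tranylcypromine positive control for full effect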
# Target sequence (P33261 whole entry, looked up): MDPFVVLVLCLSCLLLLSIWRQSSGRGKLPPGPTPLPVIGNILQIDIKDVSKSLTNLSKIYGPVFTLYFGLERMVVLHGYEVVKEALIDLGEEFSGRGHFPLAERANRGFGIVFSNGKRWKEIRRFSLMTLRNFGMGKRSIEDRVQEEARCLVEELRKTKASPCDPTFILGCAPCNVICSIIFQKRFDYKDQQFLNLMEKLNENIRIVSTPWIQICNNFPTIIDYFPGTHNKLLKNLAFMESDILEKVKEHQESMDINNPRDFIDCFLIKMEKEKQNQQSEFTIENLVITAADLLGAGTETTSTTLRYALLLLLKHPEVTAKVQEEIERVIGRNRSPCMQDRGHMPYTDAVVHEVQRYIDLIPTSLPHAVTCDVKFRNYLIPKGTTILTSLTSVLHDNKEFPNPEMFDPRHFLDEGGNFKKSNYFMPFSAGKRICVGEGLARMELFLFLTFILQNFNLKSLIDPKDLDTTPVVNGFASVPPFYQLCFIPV
# MRP resist rev: MRP-mediated drug resistance reversal | H69AR cells + 2 uM doxorubicin, CellTiter-Glo, 72 h | differential viability (reversal), % at 10 µM | 0.04% of 85,000 active | AID 602;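 active means viability drop by adding the cancer drug above about 55%, with treated viability meeting a 40% cutoff, limit read from the data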;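 further: viability without doxorubicin minus viability with 2 µM doxorubicin for each compound; larger differential means the compound sensitizes cells more to doxorubicin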
# MRP-1 activ: MRP-1 activation | H69AR cells + doxorubicin, viability rescue, CellTiter-Glo | viability increase, % at 10 µM | 0.61% of 140,000 active;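 active means viability gain under doxorubicin at or above a set limit, the compound median plus 3 SD, cut at about 4.7% in these data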;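 further: MRP-1 overexpressing cells given doxorubicin 25 µM after compound pretreatment; 18-22 h compound pretreatment then 72 h with doxorubicin before readout; 0% = doxorubicin-only wells and 100% = vehicle-treated cells without doxorubicin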
# CYP2C19 activ: cytochrome P450 2C19 (human) activation. P33261. recombinant CYP2C19, luciferin-H EGE luminescence; stronger effect = higher value; 0 = fully inhibited enzyme, 1 = untreated enzyme. activation factor at 5 µM. 96,000 tested, under 10 active. AID 1025;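 active means activation factor of at least 2 at 5 µM in the primary screen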;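 further: 0 = wells with 2.5 mM tranylcypromine and 1 = vehicle-only wells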
# Active calls of the source: *; . = not tested or not shown. Most compounds without a hit are left out; they make up all but 21% or so of the library.
SMILES,CYP2C9 act,CYP2C9 inh,CYP2C19 inh,MRP resist rev,MRP-1 activ,CYP2C19 activ
O=c1cc(-c2ccccc2)[nH]c2nc3ccccc3n12,0.2,76*,61*,-45,-5,0.4
CCOc1ccc(S(=O)(=O)N(C)C)cc1-c1nc2c(C(C)(C)C)nn(C)c2c(=O)[nH]1,0.8,20,-6,-14,-4,1.1
O=C(C1=COCCO1)N1CCN(S(=O)(=O)c2cccc(Cl)c2Cl)CC1,0.8,17,25,3,1,0.7
CCN(CC)C(=O)CSc1nc2ccccc2c(=O)n1CCC(=O)NCc1ccc(F)cc1,0.1,92*,57*,10,-1,0.4
O=C(Nc1ccncc1)C1COc2ccccc2O1 (stereo not drawn),0.5,52*,96*,5,0,0
CCOC(=O)C1CCN(C(=O)CSC2=NCCS2)CC1,0.9,9,59*,17,-1,0.4
C/C(=N\Nc1cccc(Cl)c1)c1ccc(-n2ccnc2)cc1,.,.,.,.,-1,.
Cc1ccccc1-c1nnc(SCC(=O)Nc2ccc(Cl)cc2)n1N,0.3,70*,54*,-27,0,0.5
CN(C)c1nc(SCc2ccccc2)nc(N2CCOCC2)n1,0.9,9,33,-8,1,0.7
Cc1ccc(NC(=S)N(Cc2cccs2)Cc2cc3cccc(C)c3[nH]c2=O)cc1,.,.,.,.,0,.
CCN(CC)S(=O)(=O)c1ccc2oc(C(=O)N3CCCCCC3)c(C)c2c1,0.4,56*,3,.,-4,1
COCC(=O)Nc1nnc(COc2ccc(Cl)cc2)s1,.,.,.,1,5.4*,.
Cc1cccc(C2Nc3ccccc3C(=O)N2c2ccccc2)n1 (stereo not drawn),0.3,70*,71*,6,-2,0.3
CCC(C)NS(=O)(=O)c1ccc(NS(=O)(=O)c2ccc(F)cc2)cc1 (stereo not drawn),0,98*,74*,-1,-2,0.3
Cc1cccc(C)c1N(CC(=O)N/N=C/c1cc(Br)c(C)o1)S(C)(=O)=O,.,.,.,.,0,.
CC1CCN(C(=O)CSc2nnc(CNC(=O)COc3ccc(Cl)cc3)o2)CC1,0.4,57*,67*,9,0,0.3
CC(C)c1onc(C(=O)NCc2ccccc2)c1[N+](=O)[O-],.,.,.,.,-4,.
Cc1ccc(NC(=O)CN(C)Cc2nc3ccccc3c(=O)[nH]2)c(Br)c1,0.3,68*,28,-2,-2,0.7
CCN(CC)C(=O)C1CCCN(C(=O)Nc2ccccc2)C1 (stereo not drawn),0.8,21,45,-1,-1,0.6
COc1ccc(C2C(C(=O)Nc3cccc(C)n3)CCC(=O)N2c2ccc(OC)cc2)cc1 (stereo not drawn),0.8,20,23,13,13*,0.8
CCN(CC)C(=O)CSC1=C(C#N)C(c2cccs2)C=C(C)N1 (stereo not drawn),0.9,14,60*,0,-1,0.4
Clc1ccccc1C1=Nn2c(nnc2-c2ccncc2)SC1,0.3,72*,61*,-16,-4,0.4
CCC(=O)NCCn1ccc2ccccc21,0.9,7,2,7,-3,1
COc1cc(C=O)ccc1OCCOCCOc1cc(C)ccc1Cl,0.5,52*,50,.,-1,0.5
O=C(c1cccc2c1-c1ccccc1/C2=N/O)N1CCCCC1,0.5,50,51*,13,-2,0.5
SMILES,CYP2C9 act,CYP2C9 inh,CYP2C19 inh,MRP resist rev,MRP-1 activ,CYP2C19 activ
O=C(Cc1cccs1)NCCN1CCOCC1,.,.,.,.,0,.
CC(C)OC(=O)CSc1nc2ncc(Cl)cc2[nH]1,0.8,25,48,-29,0,0.5
C=CCn1c(C)cc(C(=O)CSc2nnc(NCc3ccccc3)s2)c1C,.,.,.,-36,-3,.
O=C(CC1C(=O)NC2CCCCC2N1C(=O)c1ccc(F)cc1)Nc1ccccc1 (stereo not drawn),0.4,56*,35,3,-1,0.7
COc1ccccc1CN(Cc1cc2cc(C)cc(C)c2[nH]c1=O)Cc1nnnn1CC1CCCO1 (stereo not drawn),0.4,56*,63*,24,-4,0.4
COc1ccc(S(=O)(=O)Nc2ccc(S(=O)(=O)Nc3nc(C)cc(C)n3)cc2)cc1OC,0.8,23,-2,16,-1,1
O=C(CN1CCN(S(=O)(=O)c2ccccc2)CC1)Nc1ccccc1C(=O)c1ccccc1,.,.,.,.,-2,.
